Reference: PubChem BioAssay (NCATS)
Records with an inconclusive call do not appear. A call without a number means that no potency is given here. The source made the active and inactive calls. Calls follow the shape of the dose curve; as a rule, active = well fitted inhibition curve with a large enough effect; inconclusive = small, poorly fitted or top-dose-only effect; inactive = flat fitted curve, though single readings scatter. Numbered stars: 1 amine (or outer) side, 2 acyl side, 3 side chain; on linkers, the order of the positions; unused ones are H or OH. Bridge positions count the residues as written; N and C are the ends. Square brackets hold non-standard residues; d marks the D form. Peptide text beside a SMILES is read from it. * marks the point of attachment. ξ: configuration not given here. Phe(3R-OH) = O=C([C@@H](N[*:1])[C@H](O[*:3])c1ccccc1)[*:2]; NMeTrp(4-OMe) = CN[C@@H](Cc1c[nH]c2cccc(OC)c12)C(=O)O; ξThr(3R)(O-yl) = C[C@@H](O[*:3])C(N[*:1])C(=O)[*:2]; NMeThr(3ξ) = CN[C@H](C(=O)O)C(C)O; NMeL = CN[C@@H](CC(C)C)C(=O)O; NMeV = CN[C@H](C(=O)O)C(C)C; ξIle = CC[C@H](C)C(N)C(=O)O; Octanoyl = CCCCCCCC(=O)*; ξV = CC(C)C(N)C(=O)O

test system: NAD(P)H diaphorase (Clostridium kluyveri); experiment: Diaphorse counterscreen qHTS: Assay Interference Panel against the NCATS CANVASS Library (AID 1347362); conditions: Diaphorase enzyme, resazurin to resorufin fluorescence; series mostly up to 57.5 µM
From the text: Natural products and their derivatives continue to be wellsprings of nascent therapeutic potential. However, many laboratories have limited resources for biological evaluation, leaving their previously isolated or synthesized compounds largely or completely untested. To address this issue, the Canvass library of natural products was assembled (https://tripod.nih.gov/canvass), in collaboration with academic and industry researchers, for quantitative high-throughput screening (qHTS) across a diverse set of cell-based and biochemical assays. The pure (>85% purity by liquid chromatography/mass spectrometry [LC/MS]) Canvass library of 346 natural products were submitted by 45 academic laboratories and companies around the world. We collected pure natural products to circumvent deconvolution and structure elucidation due to time and resource limitations. The library was formatted into 1536-well plates and evaluated in 50 qHTS (in an 11-pnt concentration series) bioassays with broad scope of disease-relevant mechanisms. The resulting data set from 50 different assays was then systematically analyzed to identify overall trends and specific natural products with interesting biological activities. Reported herein are the results of each individual qHTS and their corresponding assay protocol. This assay determines potential interactions with a common fluorescent coupling enzyme, NAD(P)H-Diaphorase, to identify possible false positives in future assays. The assay measures the conversion of resazurin to fluorescent resorufin, to identify compounds that inhibit the activity of diaphorase. National Center for Advancing Translational Sciences (NCATS), Rockville, MD National Institute of Health (NIH), Bethesda, Maryland
Assay Interference counterscreen protocol 1. In a 1536 well, black solid bottom, medium binding plates (Corning 7494), 3 uL of diaphorase from Clostridium kluyveri in PBS + 0.01% Tween-20 was dispensed into columns 2 to 48, rows 1 to 32 using the Bioraptr dispenser. PBS-T solution was dispensed in column 1, rows 1 to 32 for control purposes. 2. Compounds were pin transferred (~23 nL volume) via Wako Pin-tool (Wako Automation, Richmond VA) equipped with a 1536 pin head. The assay plates were treated with compounds in a concentration series with a final concentration range of 0.2 nM to 128 uM. 3. PTC was used as a control (25 uM, n = 32, column 2, row 1-32) at a final concentration of 114.5 nM and was pin transferred via Wako Pin-tool equipped with a 1536 pin head. 4. The assay plates were incubated in the dark for 15 minutes at room temperature. 5. One microliter of 4x detection reagent (40 uM Resazurin + 40 uM NADH in PBS-T) was then added to the assay plates (column 1-48, rows 1-32) for a final assay volume of 4 uL. 6. The assay plates were further incubated in the dark for 5 minutes at room temperature. 7. Fluorescence signal was acquired via the ViewLux plate reader (PerkinElmer) using an excitation filter 525/20, emission filter 598/25; 1000 light energy, 2 second exposure, 2x binning settings.
Potency is read from the fitted curve at half-maximal effect.

| Structure (SMILES) | Potency | activity change, negative = inhibition |
| --- | --- | --- |
| COc1cc(/C=C/C(=O)O)ccc1O | inactive | – |
| C[C@@H]1C(=O)[C@]23CC[C@H]1C[C@]21O[C@H]2C(C)(C)C=CC(=O)[C@@]23COC1=O | inactive | – |
| C=C[C@]1(C)CC[C@@H]([C@H](C)C(=O)OCC)O1 | inactive | – |
| C/C(=C\[C@H](C)C(=O)CCCC1CC(=O)NC(=O)C1)C(O)[C@@H](C)[C@H](O)C/C=C/CC/C=C/C(=O)O (stereo not given in full) | inactive | – |
| O=C(O)CC1OC(=O)c2c(O)cccc21 (stereo not given) | inactive | – |
| O=C1C[C@@H](c2ccc(O)c(-c3c(O)cc(O)c4c3O[C@H](c3ccc(O)cc3)CC4=O)c2)Oc2cc(O)cc(O)c21 | inactive | – |
| C=C1C[C@@]23C=CC(=O)[C@@](C)(CCC(=O)Nc4c(O)ccc(C(=O)O)c4O)C2C[C@@H]1CC3O (stereo not given in full) | inactive | – |
| C[C@@H]1O[C@H](c2c(O)cc(O)c3c(=O)cc(-c4ccc(O)cc4)oc23)[C@H](O)[C@H](O)[C@H]1O | inactive | – |
| CC1C(=O)C23CCC1C[C@]21O[C@@H]2C(C)(C)C=CC(=O)[C@@]23COC1=O (stereo not given in full) | inactive | – |
| C[C@@]12CCC[C@@](C)(C(=O)O)[C@H]1C[C@@H](O)[C@]13C[C@H]4C[C@H](O[C@@]4(C)C1)[C@@H]23 | inactive | – |
| CCCCCCCCC[C@@H]1C[C@@H]2CC[C@H]3[C@@H](C(=O)OCCCCN=C(N)N)[C@@H](C)N=C(N1)N23 | inactive | – |
| O=c1cc(-c2ccc(O)cc2)oc2c([C@@H]3OC(CO)[C@H](O)[C@@H](O)[C@H]3O)c(O)cc(O)c12 (stereo not given in full) | inactive | – |
| CO[C@H]1/C=C/CC[C@@H](S[C@@H]2O[C@H](CO)[C@@H](O)[C@H](O)[C@H]2O)CC(=O)O[C@@H](/C(C)=C/[C@H](C)C(=O)CCCC2CC(=O)NC(=O)C2)[C@@H](C)[C@@H]1O | inactive | – |
| C=C[C@]1(C)CC[C@@H]([C@H](C)C(=O)/C=C/C(C)C)O1 | inactive | – |
| CN1C(=O)C2C(N=CN2C)N(C)C1=O (stereo not given) | inactive | – |
| C1=C2CCCN[C@@H]2[C@@H]2CCN3CCCC[C@@H]3[C@H](C1)C2 | inactive | – |
| C/C=C/C(=O)[C@@H](C)C1=CC(=O)C2=C(O[C@@]34CC[C@H](O)C(C)(C)[C@@H]3CC[C@H](C)[C@@]4(C)C2)C1=O | 8.61 µM (active) | – |
| COc1ccc([C@@H]2c3cc(OC)c(OC)cc3C(=O)C(C)C2C)cc1OC (stereo not given in full) | inactive | – |
| Oc1ccc(/C=C2/c3cc(O)cc(O)c3C(c3ccc(O)cc3)[C@H]2c2cc(O)cc(O)c2)cc1 (stereo not given in full) | inactive | – |
| O=C(O)CC1OCc2c(O)cccc21 (stereo not given) | inactive | – |

| Structure (SMILES) | Potency | activity change, negative = inhibition |
| --- | --- | --- |
| C=C(C)[C@@H]1CC[C@]2(C)CC[C@]3(C)[C@H](CC[C@@H]4[C@@]5(C)CC[C@H](O)C(C)(C)[C@@H]5CC[C@]43C)[C@@H]12 | inactive | – |
| COc1ccc2oc3c(OC)c(OC)c(OC)c(OC)c3c(=O)c2c1 | – | -18.3% [at 11.5 µM] (inactive) |
| O=C(O)[C@@]12CO[C@@]3(O)C4CCN(CC[C@H]31)[C@H]4c1c2[nH]c2ccccc12 | inactive | – |
| CO[C@@H]1[C@H](O)[C@@H](C)O[C@@H](OC[C@H]2/C=C/C=C/C(=O)C(C)C[C@H](C)C(O[C@@H]3O[C@H](C)CC4(OC(=O)O[C@@H]4C)C3O)[C@@H](C)/C=C/C(=O)OC2C)[C@@H]1OC (stereo not given in full) | inactive | – |
| CCCCCCCC(=O)N[C@@H](CC(C)C)C(=O)N[C@H](C=O)CCC(=O)O (Octanoyl-Leu-Glu-aldehyde) | inactive | – |
| C[C@@H]1C[C@H]2C[C@]3(CCCCN3C)[C@@H]3C[C@H]2[C@H](C1)N(C)C3 | inactive | – |
| C=CC(C)(C)C(=O)[C@@H](C)[C@@H]1CC[C@](C)(C=C)O1 | inactive | – |
| CS/C=C/C(N)=O | inactive | – |
| C=C(C)C(=O)O[C@H]1C[C@H](C)[C@@H](OC(C)=O)CC[C@@]2(C)O[C@@H]2[C@H]2OC(=O)C(COC(C)=O)=C12 | inactive | – |
| C[C@@]12C[C@@H](C[C@H]3C(=O)O[C@@H](c4ccoc4)[C@H](OC(=O)c4ccccc4)[C@@H]31)OC2=O | inactive | – |
| O=C(O)[C@@]12COC3(O)C1CCN1CC[C@H]3[C@@H]1c1c2[nH]c2ccccc12 | inactive | – |
| COc1ccc(CCCc2cc(O)c(OC)c(O)c2)c(O)c1O | 21.6 µM (active) | – |
| C/C1=C/[C@@H](C)[C@H](O)C/C=C/CC/C=C/C(=O)O[C@@H]1[C@H](C)C(=O)/C=C/CC1CC(=O)NC(=O)C1 | inactive | – |
| C=C1C[C@@]23C=CC(=O)[C@@](C)(CCC(=O)Nc4c(OC5O[C@H](CO)[C@@H](O)[C@H](O)[C@H]5O)ccc(C(=O)O)c4O)C2C[C@@H]1CC3 (stereo not given in full) | inactive | – |
| C[C@@H](CCC[C@]1(C)C(=O)C=C[C@]23C[C@H]4C[C@H](O[C@@]4(C)C2)C31)C(=O)N[C@@H](CO)C(=O)O (stereo not given in full) | inactive | – |
| CC1(C)[C@H](Br)CC[C@]23C[C@]4(C)C(=O)CC12C[C@H]34 | inactive | – |
| COC1C(O)C(OC(N)=O)C(Oc2ccc3c(O)c(NC(=O)c4ccc(O)c(CC=C(C)C)c4)c(=O)oc3c2C)OC1(C)C (stereo not given) | inactive | – |
| CC[C@H](C)C(NC(=O)[C@@H](NC)C(C)C)C(=O)NC1C(=O)N(C)[C@@H](C(C)O)C(=O)N[C@@H](C(C)C)C(=O)N(C)[C@@H](CC(C)C)C(=O)NC(C(C)C)C(=O)N(C)[C@@H](C(C)C)C(=O)N(C)[C@@H](Cc2c[nH]c3cccc(OC)c23)C(=O)N[C@@H](C(C)C)C(=O)N[C@@H]([C@H](O)c2ccccc2)C(=O)N[C@@H](C(C)C)C(=O)O[C@@H]1C (stereo partly drawn) (H-[NMeV][ξIle][ξThr(3R)(O-yl)][NMeThr(3ξ)]V[NMeL][ξV][NMeV][NMeTrp(4-OMe)]V[Phe(3R-OH)]V; ester 3-C) | inactive | – |
| CCC[C@@H](C)/C=C(\C)[C@H](O)[C@H](C)/C=C/CC[C@@H](O)[C@H](C)[C@H](O)[C@H](C)[C@H](O)[C@H](C)[C@H]1O[C@H]([C@H](C)C(=O)O)CC[C@@H]1C | inactive | – |
| C=C1C(=O)O[C@H]2[C@H]1CC/C(CO)=C\CC[C@@]1(C)O[C@@H]21 | inactive | – |
